Screening data deposited in PubChem by The Scripps Research Institute Molecular Screening Center.
ssDAF-12 act: S. stercoralis DAF-12 nuclear receptor activators, primary screen, cell-based, luminescence, HEK293, GRIP1 co-expression, lit1-tk-luc | HEK293 ssDAF-12/GRIP1 lit1-tk-luc reporter; % of 3 µM dafachronic acid response | activation, % at 6.8 µM | 1% of 370,000 active | AID 652126, 2013;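 active means activation above the mean over all tested compounds plus 3 SD, cut at about 0.9% in these data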
hcDAF12 agonist: H. contortus DAF-12 nuclear receptor activators, primary screen, cell-based, luminescence, HEK293, lit1-tk-luc reporter; HEK293 hcDAF-12 lit1-tk-luc reporter; 0% DMSO, 100% Δ7-dafachronic acid; activation, % at 6.8 µM; 1.4% of 370,000 active; AID 652067, 2013;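 active means activation above the mean of all tested compounds plus 3 SD, cut at about 5.5% in these data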
hgDAF-12 ag: H. glycines DAF-12 receptor agonists, primary screen, cell-based, luminescence, HEK293, GAL4 fusion, UAS-luciferase; activation, % at 6.8 µM; HEK293 GAL4-hgDAF12 UAS-luciferase reporter, agonist luminescence; normalized to butyrate control; 1.8% of 370,000 active;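 active means activation above a cutoff set at the mean of all screened compounds plus 3 SD, cut at about 10% in these data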
SMARCA2 activ: SMARCA2 (BRM) function activators, primary screen, cell-based, luminescence, high throughput. MG213 cells, MMTV-luciferase reporter, dexamethasone, overnight. activation, % at 9.1 µM. 1% of 370,000 active. AID 652017, 2013; in the data active means activation above about 7.8%
DAX1 StAR inh: DAX1 (NR0B1) inhibitors on StAR promoter, primary screen, cell-based, luminescence, SF-1 (NR5A1), full-length DAX-1; HEK293T StAR-luciferase reporter, SF-1/DAX-1 repression relief; inhibition, % at 6.8 µM; AID 652010, 2013; 1.1% of 370,000 active;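 active means inhibition above the mean over all tested compounds plus 3 SD, cut at about 3.6% in these data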;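 further: higher inhibition means more luminescence from relief of DAX-1 repression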
SMARCA2 act conf: SMARCA2 (BRM) function activators, confirmation, cell-based, luminescence, triplicate. MG213 cells, MMTV-luciferase with dexamethasone, overnight; MG213 cells expressing E1A, Rb sequestered; DMSO wells 0%, reference activator 100%. 30% of 3,500 active. activation, % at 9.1 µM. shares compounds with SMARCA2 activ;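 active means activation above its plate's cutoff, the mean activation of tested wells plus 3 SD, cut at about 7.9% in these data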
GAL4-VP16 Luc: GAL4-VP16 luciferase reporter activation, counter-screen for SMARCA2 (BRM) activator project, cell-based, pG5luc, luminescence, high throughput. 41% of 3,500 active. HEK293 GAL4-VP16 pG5luc reporter; scaled: DMSO wells 0%, SAHA wells 100%. activation, % at 9.1 µM. AID 686939, 2013. shares compounds with SMARCA2 activ;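 active means activation above the solvent-only control well mean plus 3 SD, averaged across control plates, cut at about 5.2% in these data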
A number is an active result; – = inactive; · = no result given. Sampled rows, rich in hits. Any-hit rate of the full collection: about 4.2%.

SMILES	ssDAF-12 act	hcDAF12 agonist	hgDAF-12 ag	SMARCA2 activ	DAX1 StAR inh	SMARCA2 act conf	GAL4-VP16 Luc
COCCCNC(=O)C[C@H]1C[C@@]2(C(=O)OC)C(=C[C@H](COCc3ccccc3)O[C@@H]2C)N(CCc2ccc(OC)c(OC)c2)C1=O	–	–	–	–	–	·	·
CC1(C(=O)NCCc2c[nH]c3ccccc23)CCN1CC1CCCCC1 (stereo unspecified)	–	–	–	–	–	·	·
O=C(Nc1nc2ccccc2n1CCN1CCOCC1)c1ccc(Cl)cc1	–	–	–	8.0	–	–	–
C(=C\c1nc(N2CCCCCC2)c2ccccc2n1)/c1ccccc1	–	–	–	9.3	–	–	–
O=C(N/N=C1/CC2C=CCC12)c1ccco1 (stereo unspecified)	1.0	–	11	8.9	–	–	–
CCCCOc1ccc(C(=O)NC2CCCCN(Cc3ccccc3C)C2=O)cc1 (stereo unspecified)	–	–	–	–	–	·	·
Cc1cc(NC(=O)c2ccc([N+](=O)[O-])o2)ccc1NC(=O)c1ccco1	–	–	–	10	–	18	–
O=C1NC(=Nc2ccccc2)S/C1=C\c1cccs1	1.4	–	–	13	–	15	6.8
Cc1cc2nc(/C=C/c3cccnc3)[nH]c2cc1C	1.7	6.4	–	8.7	4.0	16.0	26.7
CC(C)(C)NC(=O)NCCc1ccccc1	–	–	–	9.9	–	10	8.2
Cc1ccc(-c2nnc(/C=C/c3ccccc3)o2)cc1	–	–	11	9.1	–	–	10
O=C1C2C3CC4C5C3C1C5C1(SCCS1)C42 (stereo unspecified)	–	–	–	–	–	·	·
CCC(C)(C)C1CCc2[nH]nc(C(=O)N/N=C(\C)c3ccco3)c2C1 (stereo unspecified)	–	–	–	–	–	·	·
Oc1cccc(Nc2ncnc3ccccc23)c1	–	–	–	8.1	–	–	–
O=C(NNC1=C(C(=O)C(F)(F)F)CCC1)c1ccc(Cl)cc1	–	–	–	14	–	–	–
CC(C)CC(=O)N1CCc2cc(S(=O)(=O)N(C)Cc3ccco3)ccc21	–	–	–	–	–	·	·
COC(=O)[C@]12C[C@H](CC(=O)N3CCN(C(=O)C4CC4)CC3)C(=O)N(Cc3ccc(Cl)cc3Cl)C1=C[C@H](C(C)(C)C)O[C@@H]2C	–	–	–	–	–	·	·
Cc1ccc(-c2cc(C(=O)NN=C/C=C/c3ccco3)[nH]n2)cc1C	–	–	–	–	–	·	·
O=C(O)c1ccc(Cl)c(S(=O)(=O)NCc2ccco2)c1	–	–	–	–	–	·	·
N#Cc1ccccc1OCC(=O)Nc1ccc(S(=O)(=O)N2CCOCC2)cc1	–	–	–	9.6	–	–	–
O=Cc1cscc1[B-](F)(F)F	–	–	–	–	–	·	·
c1ccc(-c2ccc3c(n2)CCCN3Cc2ccccn2)cc1	–	–	–	8.9	–	–	8.7
c1ccc2c(c1)nnn2-c1ncnc2sccc12	–	–	–	11.6	–	9.9	–
COc1ccc(C(Nc2cc(C)ccn2)c2ccc3ccc(C)nc3c2O)cc1 (stereo unspecified)	–	–	–	10	–	–	–
Cc1nnc(N2C(=O)c3cccc4c([N+](=O)[O-])ccc(c34)C2=O)s1	–	–	–	21.5	–	–	14.7
SMILES	ssDAF-12 act	hcDAF12 agonist	hgDAF-12 ag	SMARCA2 activ	DAX1 StAR inh	SMARCA2 act conf	GAL4-VP16 Luc
CC(C)N1C(=O)S/C(=C\c2ccc(-c3ccc(Cl)c(C(=O)O)c3)o2)C1=O	–	–	–	15	–	12	13
Cc1ccc(C(=O)Nc2nc3ccccc3[nH]2)cc1	–	–	–	–	–	·	·
O=c1cc(-c2ccc3c(c2)OCO3)oc2ccccc12	–	–	–	18	–	–	7.3
Cc1cc(C(=O)NN=C(Cc2ccccc2)Cc2ccccc2)c(C)o1	–	–	–	–	–	·	·
CN(C)C(=S)c1ccc(N(C)C)cc1	–	–	–	–	–	·	·
Oc1ccc(CCNc2c3ccccc3nc3ccccc23)cc1O	–	–	–	8.4	–	24.7	–
O=C1c2ccccc2C(c2nnnn2-c2ccc3c(c2)OCCO3)N1Cc1ccccc1 (stereo unspecified)	–	–	–	–	–	·	·
CN1/C(=C\C(=O)c2cccs2)C(C)(C)c2ccccc21	–	–	–	–	–	·	·
O=S1(=O)CC(N2CCN(CCO)CC2)CN1Cc1cn(Cc2ccc(C(F)(F)F)cc2)nn1 (stereo unspecified)	–	–	–	–	–	·	·
CC(=C1SC(=S)NC1=O)c1ccc(Cl)c(O)c1	–	–	–	–	–	·	·
Cc1ccc(/C=C/c2nnc(-c3cccc(C)c3)o2)cc1	–	–	–	9.3	–	–	–
COc1nc(N=C(N)N)nc2ccc(C)cc12	–	–	–	8.8	–	43	–
COc1cc(/C=C2\CC/C(=C\c3cc(OC)c(O)c(OC)c3)C2=O)cc(OC)c1O	–	–	–	11	–	34	–
COc1ccccc1NC(=O)Nc1nc2ccc(S(N)(=O)=O)cc2s1	–	–	–	10	–	15	6.3
N#Cc1c2ccc([N+](=O)[O-])cc2[n+]([O-])n1-c1ccccc1	–	–	–	8.5	–	13	8.9
COC(=O)C1=C(C)N(Cc2cccc(C(F)(F)F)c2)C(=NCc2ccc3c(c2)OCO3)NC1c1cccc(Cl)c1 (stereo unspecified)	–	–	–	–	–	·	·
C[C@@H](N)C(=O)Nc1ccc(Cl)cc1C(=O)c1ccc[nH]1	–	–	–	·	·	·	·
COc1ccc(C)cc1-n1cnnn1	–	–	–	8.1	–	–	–
CCOC(=O)[C@@]12CCCC=C1N(CCc1ccc(Cl)cc1)C(=O)[C@H]2CC(=O)NCCCCc1ccccc1	–	–	–	–	–	·	·
COC(=O)c1c(-c2cccnc2)csc1NC(=O)c1cc(C)on1	–	6.5	–	10.3	4.5	18.6	14.1
